An excerpt weighted towards active compounds, which were near 9.2% of everything screened.
ELG1 genotox: genotoxicity induction in ELG1-luciferase HEK293T cells; HEK293T ELG1-luciferase reporter, luminescence, 16 h; Potency, µM (highest dose often 46 µM), without a hit: at the top dose activity change, positive = activation, most hits filed as activators; actives 1.3% (n = 330,000); AID 504466; also: % of control where 0% means no effect; nearly all actives have a fitted effect of over 60% in size
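DMSO vehicle served as control against compound-treated ELG1-luciferase HEK293T cells; exposure lasted 16 hr at 37 °C and 5% CO2, followed by ONE-Glo luminescence detection after 30 min.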
SMN2 splice enh: enhancers of SMN2 splice variant expression | HEK293 SMN2-luciferase splicing reporter, luminescence, 30-36 h | Potency, µM (highest dose often 46.1 µM), for the others: at the top dose activity change, positive = activation, usual class: activators | actives 2.8% (n = 210,000); also: % of control where 0% means no effect; nearly all actives have a fitted effect of over 55% in size
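qHTS luciferase splicing reporter: luminescence rises when SMN2 exon 7 is included in transfected HEK293 cells. Compound exposure lasted 30-36 h at 37C, with 4.5 mM final sodium butyrate as control, followed by a ONE-Glo read.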
NPC1 prom act: NPC1 promoter activation; Huh7 NPC1 promoter luciferase reporter, 24 h; Potency, µM (series often up to 9.22 µM), for the others: at the top dose activation, most hits filed as activators; actives 2.4% (n = 320,000); AID 485313; also: % of control where 0% means no effect; nearly all actives have a fitted effect of over 60% in size
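Huh7 reporter cells (NPC1 promoter driving luciferase) are dosed with compound for 24 h at 37 °C, 5% CO2; luciferase detection reagent is then added and luminescence measured after 10 min at ambient temperature.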
Rab9 promoter act: activators of Rab9 promoter; Huh7 Rab9 promoter-luciferase reporter, luminescence, 24 h; Potency, µM (top dose mostly 9.22 µM), inactives show at the top dose activation, negative = inhibition, most hits filed as activators; actives 2.8% (n = 320,000); also: % of control where 0% means no effect; nearly all actives have a fitted effect of over 60% in size
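Cell-based reporter: Huh7 stable for Rab9 promoter-driven luciferase, plated in reduced-serum medium with 10% FBS at 1500 cells/well, compound-treated 24 h at 37 °C, luminescence read after 10 min reagent.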
ELG1 repair inh: blocks ELG1-dependent DNA repair in HEK293T cells. Potency, µM (highest dose often 46.1 µM), for the others: top-dose activity change, negative = inhibition, actives largely listed as inhibitors. actives 2.3% (n = 330,000). HEK293T ELG1-luciferase reporter, luminescence, 16 h; DNA damage induced by 5-fluorouridine; also: % is scaled to controls: 0 for no effect and ±100 for the full control effect; nearly all actives have a fitted effect of over 55% in size
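DMSO vehicle served as the neutral condition. Each well held 2,000 cells given 5-fluorouridine plus compound; after 16 hr at 37 °C/5% CO2, ONE-Glo was added and luciferase measured 30 min later.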
FLuc counter: inhibits or activates purified firefly luciferase, miR-21 counter-screen. P08659. purified FLuc, Km substrates, luminescence inhibition. Potency, µM (titrated, usually from 57.5 µM), inactives show top-dose activity change, negative = inhibition, actives largely listed as inhibitors. actives 6.9% (n = 360,000);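 also: plate controls were vehicle for no effect and reference inhibitor for full effect; nearly all actives have a fitted effect of over 55% in size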
Target sequence (P08659 whole entry, looked up): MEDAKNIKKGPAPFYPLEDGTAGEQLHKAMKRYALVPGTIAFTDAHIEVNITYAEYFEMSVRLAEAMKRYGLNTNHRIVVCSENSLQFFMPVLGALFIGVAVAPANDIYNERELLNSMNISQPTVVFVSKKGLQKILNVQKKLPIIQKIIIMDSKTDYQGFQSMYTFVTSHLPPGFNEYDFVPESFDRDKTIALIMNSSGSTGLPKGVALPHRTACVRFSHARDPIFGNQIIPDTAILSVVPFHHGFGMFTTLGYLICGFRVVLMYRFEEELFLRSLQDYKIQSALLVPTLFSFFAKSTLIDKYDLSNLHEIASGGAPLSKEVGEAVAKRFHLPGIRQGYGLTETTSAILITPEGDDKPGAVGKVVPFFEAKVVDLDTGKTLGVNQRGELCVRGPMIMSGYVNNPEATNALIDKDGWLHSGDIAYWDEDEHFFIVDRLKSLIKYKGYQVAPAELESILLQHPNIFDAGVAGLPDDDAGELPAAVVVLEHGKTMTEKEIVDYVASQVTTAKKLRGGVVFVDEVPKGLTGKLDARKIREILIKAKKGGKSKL
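Biochemical qHTS of compounds, final roughly 60 µM downward over six points, against 10 nM purified firefly luciferase using Km concentrations of substrates (10 uM D-luciferin, 10 uM ATP) in Tris acetate pH 7.5 buffer; luminescence output.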
ELG1 FLuc counter: luciferase inhibition in cell-free luciferin readout for ELG1 hits. actives 3% (n = 350). cell-free firefly luciferase luminescence counter-screen, ViewLux. Potency, µM (top dose mostly 46.1 µM), without a hit: at the top dose activity change, negative = inhibition, most hits filed as inhibitors. shares compounds with ELG1 repair inh; also: % is scaled to controls: 0 for no effect and ±100 for the full control effect
ELG1-Luc inh: confirmation of human ELG1-dependent DNA repair inhibitors; HEK293T ELG1-luciferase levels, luminescence; cells co-treated with 5-fluorouridine; shares compounds with ELG1 repair inh; actives 68% (n = 670); Potency, µM (series often up to 46.1 µM), without a hit: at the top dose activity change, negative = inhibition, hits mostly inhibitors; AID 624248; also: % is scaled to controls: 0 for no effect and ±100 for the full control effect; nearly all actives have a fitted effect of over 55% in size
ELG1 MMS Luc: MMS-stimulated human ELG1 repair inhibition, confirmed | shares compounds with ELG1 repair inh | Potency, µM (doses to about 46.1 µM), for the others: top-dose activity change, negative = inhibition, usual class: inhibitors | HEK293T luciferase-tagged ELG1 level, MMS stimulated | actives 53% (n = 670); also: % is scaled to controls: 0 for no effect and ±100 for the full control effect; nearly all actives have a fitted effect of over 60% in size
ELG1 5FU viab: confirmation of ELG1 repair inhibitors: viability with 5FU | shares compounds with ELG1 repair inh | 670 tested, under 10 active | cell viability with 5-FU, ELG1-dependent repair | AID 624250 | Potency, µM (series often up to 46.1 µM), inactives show at the top dose activity change, negative = viability loss, most hits filed as cytotoxic;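 also: ELG1-luc HEK293T cells cotreated with 5-fluorouridine at 10 µM final; viability measured 16 h after compound addition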
ELG1 MMS viab: confirmation of ELG1 repair inhibitors: viability with MMS. shares compounds with ELG1 repair inh. Cell viability with MMS, ELG1-dependent DNA repair. Potency, µM (highest dose often 46.1 µM), inactives show top-dose activity change, negative = viability loss, most hits filed as cytotoxic. actives 33% (n = 670). AID 624251;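 also: ELG1-luc HEK293T cells co-treated with 10 µM MMS; viability read 16 h after compound addition; % is scaled to controls: 0 for no effect and ±100 for the full control effect; nearly all actives have a fitted effect of over 60% in size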
Cell viab unstim: counter-screen for ELG1 repair inhibitors: unstimulated cell viability. shares compounds with ELG1 repair inh. cell viability counter-screen, unstimulated, luminescence. Potency, µM (top dose mostly 45.9 µM), for the others: at the top dose activity change, negative = loss of viability, most hits filed as cytotoxic. actives 8% (n = 900). AID 624252;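 also: compound exposure lasted 16 hours before reading; % is scaled to controls: 0 for no effect and ±100 for the full control effect; nearly all actives have a fitted effect of over 55% in size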
FLuc enzyme: inhibits purified firefly luciferase, counter-screen for ELG1 hits; shares compounds with ELG1 repair inh; purified firefly luciferase, luminescence counter-screen; Potency, µM (doses to about 57.5 µM), for inactives: at the highest dose activity, negative = inhibition, actives largely listed as inhibitors; actives 10% (n = 350); AID 624253; also: % is scaled to controls: 0 for no effect and ±100 for the full control effect
Starred values were filed as active, the others as inactive; ? = inconclusive; nt = no result given; ! = a repeat was not active; [ ] = remark or other dose. Calls follow the shape of the dose curve; as a rule, active = well fitted curve in the direction sought with a large enough effect; inconclusive = small, poorly fitted or top-dose-only effect, or another doubt; inactive = no such curve, though single readings can be large; an effect the other way counts as inactive or inconclusive. Potency is read from the fitted curve at half-maximal effect.

SMILES	ELG1 genotox	SMN2 splice enh	NPC1 prom act	Rab9 promoter act	ELG1 repair inh	FLuc counter	ELG1-Luc inh	ELG1 MMS Luc	ELG1 5FU viab	ELG1 MMS viab	Cell viab unstim	others
CCOc1ccc2oc(C(=O)Nc3nccs3)c(C)c2c1	2.6µM*	nt	nt	nt	?	nt	nt	nt	nt	nt	-8%
CCC(C)N(CC(=O)Nc1cccc(C)c1C)C(=O)CCl (centres undefined)	-22%	-71%	-46%	-42%	4.6µM*	1%	14µM*	1.6µM*	?	7.1µM*	28µM*
C=CCn1c(SCC(=O)NC2CC2)nnc1C1CC1	0%	nt	1%	-6%	-2%	0%	nt	nt	nt	nt	nt
COc1ccc(-c2nnn(CC(=O)OC3CCCCC3)n2)cc1OC	2%	nt	0%	-3%	9%	-10%	nt	nt	nt	nt	nt
COc1ccc(-c2cn3c(n2)sc2cc(C(=O)NCc4ccccc4)ccc23)cc1	nt	nt	nt	nt	nt	2%	nt	nt	nt	nt	nt
COc1ccc2c(C)cc(SCC(=O)N3CCOCC3)nc2c1	3%	-14%	-2%	6%	-11%	5%	nt	nt	nt	nt	?	ELG1 FLuc counter=141%;FLuc enzyme=?
CCc1ccccc1NC(=O)CN1CCN(CC(=O)Nc2cc(C)ccc2OC)CC1	-12%	nt	-1%	-15%	1.6µM*	1%	?	2.2µM*	7%	2.5µM*	-7%
CCOC(=O)C1CCN(C(=O)CSc2n[nH]c(-c3ccccc3)n2)CC1	nt	nt	nt	nt	nt	4%	nt	nt	nt	nt	nt
CC(=O)OCC(=O)[C@@]12OC(C)(C)OC1CC1C3CC(F)C4=CC(=O)C=C[C@@]4(C)[C@@]3(F)C(O)C[C@]12C (some centres undefined)	nt	-5%	nt	nt	nt	nt	nt	nt	nt	nt	nt
Cc1cc(OCC(=O)Nc2ccccc2C(N)=O)c2c(C)cc(=O)oc2c1	0%	nt	-7%	-9%	3.7µM*	-1%	13µM*	-14%	?	?	2%
O=C(Nc1cc(Br)ccc1O)c1cnn2c(C(F)F)cc(C3CC3)nc12	-6%	-5%	-2%	12%	2.3µM*	1%	1µM*	15%	?	-3%	?
O=C(Nc1ccc(N2CCOCC2)cc1)c1cccc(S(=O)(=O)N2CCCCCC2)c1	-2%	-45%	-9%	-14%	3.3µM*	-8%	?	7.9µM*	-1%	7.9µM*	?
COc1ccc(-c2cc(-c3ccc(C)cc3)nc(SCc3nnc(-c4ccccc4)o3)c2C#N)cc1OC	6%	-48%	-3%	-4%	2.9µM*	-2%	3.2µM*	-12%	?	13%	-3%	ELG1 FLuc counter=-1%;FLuc enzyme=0%
N#Cc1ccc(CN2CCC3(CC2)CCN(C(=O)c2cnccn2)CC3)cc1	nt	-6%	nt	nt	nt	nt	nt	nt	nt	nt	nt
COc1cc(/C=C/c2nc(N)nc(-c3ccccc3O)n2)cc(OC)c1OC	-1%	7%	-2%	0%	2.9µM*	-12%	2.2µM*	7.1µM*	-4%	?	?
CC1CCCCN1S(=O)(=O)c1cccc2nonc12 (centres undefined)	-2%	nt	-2%	6%	-3%	-3%	nt	nt	nt	nt	nt
COc1ccc(C2(CNC(=O)C(=O)Nc3ccc(F)cc3)CCCC2)cc1OC	nt	-4%	nt	nt	nt	-8%	nt	nt	nt	nt	nt
Cc1ccc(CNC(=O)c2ccc(N3CCC4(CC3)CC(c3ccccc3)=NO4)c(NC(=O)c3ccco3)c2)cc1	-1%	nt	-8%	0%	1.2µM*	4%	?	?	?	?	1%
CCOC(=O)C1CCN(c2cc3c(cc2NC(=O)c2ccc(F)cc2)n(C)c(=O)n3C)CC1	-7%	nt	17%	11%	2.3µM*	5%	2.5µM*	14µM*	?	25µM*	25µM*!	ELG1 FLuc counter=-12%;FLuc enzyme=-3%
COc1ccc(-n2c(-c3ccccc3F)nc3c(cnn3-c3ccc(C)cc3)c2=O)cc1	nt	-5%	nt	nt	nt	-8%	nt	nt	nt	nt	nt
COc1ccc(S(=O)(=O)N2CCCCC2)cc1NC(=O)c1[nH]c(C)c(C(C)=O)c1C	12µM*	nt	nt	nt	?	nt	nt	nt	nt	nt	-19%
COc1ccc(OCCOC(=O)Nc2ccccc2)cc1	0%	nt	1%	-4%	-6%	-11%	nt	nt	nt	nt	nt
COc1cccc(NC(=O)CN(C)C(=O)CNC(=O)c2ccc3ccccc3c2)c1	?	nt	15%	18%	?	?	nt	nt	nt	nt	nt
Cc1ccc(C(C(=O)NCc2ccccc2)N(Cc2cccs2)C(=O)c2ccc3c(c2)OCCO3)cc1 (centres undefined)	-8%	-30%	1%	0%	2.9µM*	2%	7.9µM*	7.9µM*	-10%	?	?	ELG1 FLuc counter=-4%;FLuc enzyme=-3%
O=c1[nH]c(=O)n([C@H]2C[C@H](O)[C@@H](CO)O2)cc1F	-4%	-64%	1%	-2%	-2%	6%	nt	nt	nt	nt	nt

From PubChem
